These results are taken from PubChem BioAssay (NCATS).

Records with an inconclusive call do not appear. Where a call stands in place of a potency, no number is given. Active and inactive are the calls of the source. Calls follow the shape of the dose curve; as a rule, active = well fitted curve in the direction sought with a large enough effect; inconclusive = small, poorly fitted or top-dose-only effect, or another doubt; inactive = no such curve, though single readings can be large; an effect the other way counts as inactive or inconclusive.

The first assay can be described thus: qHTS of pediatric cancer cell lines to identify multiple opportunities for drug repurposing: Primary screen for DAOY cells (AID 1347090). Also: nearly all actives have a fitted effect of over 55% in size. To be noted: DAOY medulloblastoma viability, CellTiter-Glo luminescence, 48 h; series mostly up to 46 µM. In a few lines: (§1)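 Cell viability, CellTiter-Glo luminescence; 500-1,000 cells/well, 8- or 11-point titration, 48 h compound exposure at 37 degrees C, 5% CO2. Controls: DMSO neutral, bortezomib 2.3 µM final as positive.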
(In general: qHTS replaces the single test concentration by a dilution series.)
`CC(NN)c1ccccc1` (configuration not stated): the Potency result is “inactive”.
In the case of `O=C(c1cc(O)c(O)c(O)c1)c1ccc(O)c(O)c1O`, the Potency entry was “inactive”.
The same measure, in the same setting: next, `Cc1cc(O)c(C)c(C)c1O`: “inactive”.
Same read-out and setting: next, `CCCOc1ccc2c(c1)CC[C@@H]1[C@@H]2CC[C@]2(C)C(OC)CC[C@@H]12` (some centres not stated): “inactive”.
Still for that read-out and setting: to `CO/N=C(\C(=O)O)c1csc(NC(=O)CCl)n1` belongs “inactive”; to `CCN1CCN(C(=O)N[C@@H](C(=O)N[C@@H]2C(=O)N3[C@@H]2SC(C)(C)[C@H]3C(=O)O)c2ccccc2)C(=O)C1=O`, “inactive”; to `CC(=O)N(c1onc(C)c1C)S(=O)(=O)c1ccc(N)cc1`, “inactive”.
Consider `Fc1ccc(C(c2ccc(F)cc2)N2CCNCC2)cc1`, for which the Potency entry was “inactive”.
On the same count and under the same terms, to `N#Cc1cc(NC(=O)C(=O)O)c(Cl)c(NC(=O)C(=O)O)c1` belongs “inactive”.
On to `CC1CCCCN1CCCOC(=O)c1ccc(OC2CCCCC2)cc1` (configuration not stated), for which the Potency entry was “inactive”.
Still for that read-out and setting: to `C[C@H]1C[C@@H]2[C@H]([C@@H](O)C[C@@]3(C)[C@H]2CC[C@]3(O)C(=O)CO)[C@@]2(C)C=CC(=O)C=C12` belongs “inactive”; to `NS(=O)(=O)c1cc2c(cc1Cl)CN(C1CCCCC1)C2=O`, “inactive”.
Turning to `CCC1(c2cnc[nH]2)Cc2ccccc2C1`, the Potency entry is “inactive”.
As to `CC(=O)Nc1ccc(S(=O)(=O)Nc2cc(C)on2)cc1`, the Potency entry was “inactive”.
The same measure, in the same setting: next, `Cc1nc([N+](=O)[O-])cn1-c1ccc([N+](=O)[O-])cc1`: “inactive”; `CCOC(=O)N1CCC(Nc2ccc(Cl)cc2N)CC1`: “inactive”.
On the same count and under the same terms, to `CO[C@@H]1[C@@H](O[C@@H]2O[C@H](C)[C@@H](O[C@H]3C[C@@](C)(O)[C@@H](O)[C@H](C)O3)[C@H](N(C)C)[C@H]2O)[C@@H](CC=O)C[C@@H](C)[C@@H](O[C@@H]2CC[C@H](N(C)C)[C@@H](C)O2)/C=C/C=C/C[C@@H](C)OC(=O)C[C@H]1OC(C)=O` belongs “inactive”; to `COC(=O)C1=C(C)NC(C)=C(C(=O)OCCc2ccc(N3CCN(C(c4ccccc4)c4ccccc4)CC3)cc2)C1c1cccc([N+](=O)[O-])c1` (configuration not stated), “inactive”; to `CCCCCCn1c(=O)c2c(ncn2C)n(C)c1=O`, “inactive”.
As for `OC1(c2ccccc2)CCNCC1`, the Potency entry was “inactive”.
Regarding `CN(C)CCOC1=Cc2ccccc2Sc2ccc(Cl)cc21`, the Potency result is “inactive”.

A short description of the next assay: qHTS of pediatric cancer cell lines to identify multiple opportunities for drug repurposing: Primary screen for SJ-GBM2 cells (AID 1347091). Also: potency is read from the fitted curve at half-maximal effect. To be noted: SJ-GBM2 viability, CellTiter-Glo luminescence, 48 h; series mostly up to 46 µM. The method, boiled down: as §1
Regarding `COc1ccc2c(c1)c(CC(=O)OC/C=C(\C)CC/C=C(\C)CCC=C(C)C)c(C)n2C(=O)c1ccc(Cl)cc1`, the Potency entry is “inactive”.
On the same count and under the same terms, to `CCCN(CCC)C(=O)C(CCC(=O)OCCCN1CCN(CCOC(=O)Cc2c(C)n(C(=O)c3ccc(Cl)cc3)c3ccc(OC)cc23)CC1)NC(=O)c1ccccc1` (configuration not stated) belongs 18.8 µM (active); to `CC[N+](CC)(CC)CCOC(=O)C(C1CCCC1)C1CCCC1`, “inactive”; to `CC(NC(CCc1ccccc1)C(=O)O)C(=O)N1C(=O)N(C)CC1C(=O)O` (configuration not stated), “inactive”.
On to `CC(C)(C)c1ccc(C(=O)CCCCl)cc1`, for which the Potency result was “inactive”.
On to `CC[N+]1(CC)CCC(=C(c2ccccc2)c2ccccc2)C1C` (configuration not stated), for which the Potency entry is “inactive”.
Still for that read-out and setting: next, `CCCc1c2oc(C(=O)O)cc(=O)c2cc2c(=O)cc(C(=O)O)n(CC)c12`: “inactive”.
On the same count and under the same terms, next, `C#Cc1ccc(-c2ccccc2F)cc1`: “inactive”.
With `COC(=O)/C=C\C(=O)OC`, the Potency entry was “inactive”.
Consider `CC(=O)O[C@H]1CC[C@@]2(C)C(=CC[C@@H]3[C@@H]2CC[C@]2(C)C(C(C)=O)=CC[C@@H]32)C1`, for which the Potency result is “inactive”.
On the same count and under the same terms, to `CCC[C@H](N[C@@H](C)C(=O)N1[C@H](C(=O)O)C[C@@H]2CCCC[C@@H]21)C(=O)OCC` belongs “inactive”; to `C[N+](C)(CCOc1ccccc1)Cc1cccs1`, “inactive”; to `CCCCOC(=O)CCCCCCCCC(=O)OCCCC`, “inactive”.
The same measure, in the same setting: to `CC1(C)O[C@@H]2C[C@H]3[C@@H]4C[C@H](F)C5=CC(=O)C=C[C@]5(C)[C@@]4(F)[C@@H](O)C[C@]3(C)[C@]2(C(=O)CO)O1` belongs “inactive”.
With `CO/N=C(/C(=O)N[C@@H]1C(=O)N2C(C(=O)[O-])=C(C[n+]3ccn4ncccc43)CS[C@H]12)c1nsc(N)n1`, the Potency result is “inactive”.
In the case of `CC(NN)c1ccccc1` (configuration not stated), the Potency result is “inactive”.
The same measure, in the same setting: to `O=C(c1cc(O)c(O)c(O)c1)c1ccc(O)c(O)c1O` belongs “inactive”; to `Cc1cc(O)c(C)c(C)c1O`, “inactive”.
Same read-out and setting: to `CCCOc1ccc2c(c1)CC[C@@H]1[C@@H]2CC[C@]2(C)C(OC)CC[C@@H]12` (some centres not stated) belongs “inactive”; to `CO/N=C(\C(=O)O)c1csc(NC(=O)CCl)n1`, “inactive”; to `CCN1CCN(C(=O)N[C@@H](C(=O)N[C@@H]2C(=O)N3[C@@H]2SC(C)(C)[C@H]3C(=O)O)c2ccccc2)C(=O)C1=O`, “inactive”.
On the same count and under the same terms, to `CC(=O)N(c1onc(C)c1C)S(=O)(=O)c1ccc(N)cc1` belongs “inactive”.
In the case of `Fc1ccc(C(c2ccc(F)cc2)N2CCNCC2)cc1`, the Potency result is “inactive”.
Still for that read-out and setting: next, `N#Cc1cc(NC(=O)C(=O)O)c(Cl)c(NC(=O)C(=O)O)c1`: “inactive”; `CC1CCCCN1CCCOC(=O)c1ccc(OC2CCCCC2)cc1` (configuration not stated): “inactive”.
Still for that read-out and setting: to `C[C@H]1C[C@@H]2[C@H]([C@@H](O)C[C@@]3(C)[C@H]2CC[C@]3(O)C(=O)CO)[C@@]2(C)C=CC(=O)C=C12` belongs “inactive”.
In the case of `NS(=O)(=O)c1cc2c(cc1Cl)CN(C1CCCCC1)C2=O`, the Potency result is “inactive”.
Still for that read-out and setting: next, `CCC1(c2cnc[nH]2)Cc2ccccc2C1`: “inactive”.
Same read-out and setting: to `CC(=O)Nc1ccc(S(=O)(=O)Nc2cc(C)on2)cc1` belongs “inactive”.
Take `Cc1nc([N+](=O)[O-])cn1-c1ccc([N+](=O)[O-])cc1`: the Potency entry is “inactive”.
On the same count and under the same terms, to `CCOC(=O)N1CCC(Nc2ccc(Cl)cc2N)CC1` belongs “inactive”; to `CO[C@@H]1[C@@H](O[C@@H]2O[C@H](C)[C@@H](O[C@H]3C[C@@](C)(O)[C@@H](O)[C@H](C)O3)[C@H](N(C)C)[C@H]2O)[C@@H](CC=O)C[C@@H](C)[C@@H](O[C@@H]2CC[C@H](N(C)C)[C@@H](C)O2)/C=C/C=C/C[C@@H](C)OC(=O)C[C@H]1OC(C)=O`, “inactive”.
Turning to `COC(=O)C1=C(C)NC(C)=C(C(=O)OCCc2ccc(N3CCN(C(c4ccccc4)c4ccccc4)CC3)cc2)C1c1cccc([N+](=O)[O-])c1` (configuration not stated), the Potency entry was “inactive”.
Same read-out and setting: next, `CCCCCCn1c(=O)c2c(ncn2C)n(C)c1=O`: “inactive”.
For the molecule `OC1(c2ccccc2)CCNCC1`, the Potency entry was “inactive”.
As for `CN(C)CCOC1=Cc2ccccc2Sc2ccc(Cl)cc21`, the Potency result is “inactive”.
